Where “and” joins values, the source holds several entries; their conditions need not be identical. Equal values may be shown once. Results filed as inconclusive are left out. Where a structure was tested more than once in an assay, its records may differ in their call. Calls of active or inactive are those of the source. Calls come from the whole dose curve; as a rule, active = well fitted curve in the direction sought with a large enough effect in the repeat runs; inconclusive = weak or mixed curves; inactive = no such curve, though single readings can be large; an effect the other way counts as inactive or inconclusive.
Assays:
[1] = target: Cytochrome P450 2C19 (Homo sapiens) (UniProt P33261); assay: Cytochrome P450 Family 2 Subfamily C Member 19 (CYP2C19) small molecule antagonists: luciferase reporter qHTS assay (AID 1671197); note: nearly all actives have a fitted effect of over 65% in size
Outline: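 First, compounds are pinned into enzyme-substrate mix and held 10 min at room temperature. Second, NADPH regeneration solution is added and plates incubate 1 h at 37C. Third, detection reagent is added and luminescence read after 20 min.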

[2] = target: Cytochrome P450 2C9 (Homo sapiens) (UniProt P11712); assay: Cytochrome P450 Family 2 Subfamily C Member 9 (CYP2C9) small molecule antagonists: luciferase reporter qHTS assay (AID 1671198); note: nearly all actives have a fitted effect of over 50% in size
Outline: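 P450-Glo proluciferin substrate with CYP2C9 enzyme; 10 min RT preincubation, then NADPH regeneration 1 h at 37C; luciferin detection reagent 20 min RT, luminescence in relative luminescence units.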

[3] = target: Cytochrome P450 1A2 (Homo sapiens) (UniProt P05177); assay: Cytochrome P450 Family 1 Subfamily A Member 2 (CYP1A2) small molecule antagonists: luciferase reporter qHTS assay (AID 1671199); note: nearly all actives have a fitted effect of over 50% in size
Outline: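 Steps: enzyme-substrate mix dispensed; test compounds and furafylline control pinned in; 10 min room temperature; NADPH regeneration solution added, 1 h; reaction stopped with luciferin detection reagent; luminescence read after 20 min.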

[4] = target: Voltage-gated inwardly rectifying potassium channel KCNH2 (Homo sapiens) (UniProt Q12809); assay: Human Ether-a-go-go-Related Gene (hERG) channel small molecule antagonists: fluorescence cell-based qHTS assay (AID 1671200); note: nearly all actives have a fitted effect of over 50% in size
Outline: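 U2OS cells expressing the channel were plated at 1000 cells/well, incubated overnight at 37 C, then loaded with FluxOR II thallium-sensitive dye for 1 h at room temperature in the dark, with a further 10 min at room temperature before stimulation.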

[5] = target: Cytochrome P450 3A4 (Homo sapiens) (UniProt P08684); assay: Cytochrome P450 Family 3 Subfamily A Member 4 (CYP3A4) small molecule antagonists: luciferase reporter qHTS assay (AID 1671201); note: nearly all actives have a fitted effect of over 50% in size
Outline: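 P450-Glo CYP3A4 system with proluciferin substrate; compounds preincubated 10 min RT with enzyme-substrate mix, then NADPH regeneration added for 1 h RT. Detection reagent 20 min, luminescence read as relative luminescence units.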
Potency is the fitted concentration of half-maximal effect.

Chain of Voltage-gated inwardly rectifying potassium channel KCNH2 (Homo sapiens) (Q12809 whole entry, looked up): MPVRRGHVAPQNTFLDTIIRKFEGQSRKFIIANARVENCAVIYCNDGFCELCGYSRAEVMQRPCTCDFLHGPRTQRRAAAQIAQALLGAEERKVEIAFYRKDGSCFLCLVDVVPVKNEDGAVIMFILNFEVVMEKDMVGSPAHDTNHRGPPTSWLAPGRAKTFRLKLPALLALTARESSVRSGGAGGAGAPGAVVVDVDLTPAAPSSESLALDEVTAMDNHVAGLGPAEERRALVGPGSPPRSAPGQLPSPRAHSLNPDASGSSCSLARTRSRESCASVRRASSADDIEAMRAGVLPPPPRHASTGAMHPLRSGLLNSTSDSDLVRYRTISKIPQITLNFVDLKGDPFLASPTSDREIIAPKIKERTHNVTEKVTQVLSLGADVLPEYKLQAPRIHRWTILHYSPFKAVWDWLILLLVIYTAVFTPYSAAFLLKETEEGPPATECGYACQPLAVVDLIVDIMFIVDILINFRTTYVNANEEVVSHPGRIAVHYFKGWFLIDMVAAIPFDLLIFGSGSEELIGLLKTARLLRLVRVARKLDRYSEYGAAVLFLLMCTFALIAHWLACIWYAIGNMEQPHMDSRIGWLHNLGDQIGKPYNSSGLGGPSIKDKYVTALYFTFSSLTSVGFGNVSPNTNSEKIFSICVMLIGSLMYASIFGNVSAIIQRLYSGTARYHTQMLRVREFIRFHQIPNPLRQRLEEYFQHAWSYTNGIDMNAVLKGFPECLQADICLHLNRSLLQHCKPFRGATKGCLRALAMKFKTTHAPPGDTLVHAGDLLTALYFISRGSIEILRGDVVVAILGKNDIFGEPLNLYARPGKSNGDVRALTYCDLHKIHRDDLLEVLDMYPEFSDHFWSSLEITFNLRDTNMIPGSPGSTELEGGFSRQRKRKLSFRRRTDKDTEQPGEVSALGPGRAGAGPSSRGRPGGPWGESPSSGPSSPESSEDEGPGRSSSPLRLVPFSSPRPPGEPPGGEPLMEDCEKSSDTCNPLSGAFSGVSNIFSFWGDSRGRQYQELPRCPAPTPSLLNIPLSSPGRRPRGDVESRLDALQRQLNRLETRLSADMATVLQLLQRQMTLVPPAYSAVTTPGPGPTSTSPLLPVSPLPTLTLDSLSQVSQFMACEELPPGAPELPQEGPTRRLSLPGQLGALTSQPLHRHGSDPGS
Chain of Cytochrome P450 2C9 (Homo sapiens) (P11712 whole entry, looked up): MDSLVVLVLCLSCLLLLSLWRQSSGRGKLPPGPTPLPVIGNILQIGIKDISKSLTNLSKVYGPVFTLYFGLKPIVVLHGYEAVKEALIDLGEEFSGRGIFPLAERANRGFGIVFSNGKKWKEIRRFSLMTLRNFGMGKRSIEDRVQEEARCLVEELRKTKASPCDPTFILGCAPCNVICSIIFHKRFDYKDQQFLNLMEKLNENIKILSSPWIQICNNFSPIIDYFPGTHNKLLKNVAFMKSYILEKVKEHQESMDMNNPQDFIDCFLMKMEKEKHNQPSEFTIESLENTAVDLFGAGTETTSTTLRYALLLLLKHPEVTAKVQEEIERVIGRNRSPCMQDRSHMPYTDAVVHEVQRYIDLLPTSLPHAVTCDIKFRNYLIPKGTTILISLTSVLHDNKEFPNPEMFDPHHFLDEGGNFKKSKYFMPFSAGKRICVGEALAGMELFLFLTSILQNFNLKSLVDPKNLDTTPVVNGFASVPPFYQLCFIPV
Chain of Cytochrome P450 2C19 (Homo sapiens) (P33261 whole entry, looked up): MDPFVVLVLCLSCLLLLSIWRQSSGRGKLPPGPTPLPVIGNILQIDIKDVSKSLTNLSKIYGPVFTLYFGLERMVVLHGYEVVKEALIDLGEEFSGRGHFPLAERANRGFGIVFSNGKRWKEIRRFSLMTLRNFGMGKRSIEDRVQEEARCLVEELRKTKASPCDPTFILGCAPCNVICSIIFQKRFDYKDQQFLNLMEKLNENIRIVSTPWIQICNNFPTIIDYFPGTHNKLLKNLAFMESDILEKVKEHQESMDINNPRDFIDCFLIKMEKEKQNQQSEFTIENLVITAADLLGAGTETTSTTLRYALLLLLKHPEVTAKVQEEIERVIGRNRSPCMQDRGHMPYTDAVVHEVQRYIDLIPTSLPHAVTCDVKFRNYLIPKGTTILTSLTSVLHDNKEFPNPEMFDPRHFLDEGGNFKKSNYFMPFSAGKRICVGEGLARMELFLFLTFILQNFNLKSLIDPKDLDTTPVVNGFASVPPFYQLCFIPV
Chain of Cytochrome P450 3A4 (Homo sapiens) (P08684 whole entry, looked up): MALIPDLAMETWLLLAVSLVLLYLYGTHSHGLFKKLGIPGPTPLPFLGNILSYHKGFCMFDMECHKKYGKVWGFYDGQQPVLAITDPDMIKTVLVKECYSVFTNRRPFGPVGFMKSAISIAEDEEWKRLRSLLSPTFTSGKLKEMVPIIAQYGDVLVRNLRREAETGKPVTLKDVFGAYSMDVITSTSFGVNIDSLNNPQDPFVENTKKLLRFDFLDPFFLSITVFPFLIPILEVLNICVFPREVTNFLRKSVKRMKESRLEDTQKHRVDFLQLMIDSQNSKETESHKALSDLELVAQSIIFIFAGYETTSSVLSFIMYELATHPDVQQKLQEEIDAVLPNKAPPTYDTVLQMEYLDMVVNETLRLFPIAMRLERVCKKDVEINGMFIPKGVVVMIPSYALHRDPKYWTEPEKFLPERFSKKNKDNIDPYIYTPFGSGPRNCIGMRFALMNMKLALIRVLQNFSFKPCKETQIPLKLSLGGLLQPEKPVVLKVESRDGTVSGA
Chain of Cytochrome P450 1A2 (Homo sapiens) (P05177 whole entry, looked up): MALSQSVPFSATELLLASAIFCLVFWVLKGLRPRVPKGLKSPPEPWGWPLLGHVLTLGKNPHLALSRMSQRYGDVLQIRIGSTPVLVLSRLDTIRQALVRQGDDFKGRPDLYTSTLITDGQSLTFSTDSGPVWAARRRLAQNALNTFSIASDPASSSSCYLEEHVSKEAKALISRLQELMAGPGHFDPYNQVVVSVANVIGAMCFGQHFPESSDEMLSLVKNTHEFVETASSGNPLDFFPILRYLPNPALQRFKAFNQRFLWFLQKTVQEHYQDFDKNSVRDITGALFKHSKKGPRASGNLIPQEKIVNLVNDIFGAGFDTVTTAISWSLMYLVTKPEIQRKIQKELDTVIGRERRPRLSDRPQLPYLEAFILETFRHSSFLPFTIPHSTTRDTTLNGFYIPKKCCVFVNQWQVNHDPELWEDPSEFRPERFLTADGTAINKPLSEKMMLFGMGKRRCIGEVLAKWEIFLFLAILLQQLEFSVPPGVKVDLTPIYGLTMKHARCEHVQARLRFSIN

Row | SMILES | Potency [1] | Potency [2] | Potency [3] | Potency [4] | Potency [5]
1 | OCc1c[nH]c2ccccc12 | 2.52 µM (active) | 7.52 µM (active) | 29.1 µM (active) | inactive | 
2 | COCCCC/C(=N\OCCN)c1ccc(C(F)(F)F)cc1 | 0.692 µM (active) | 3.89 µM (active) | 0.204 µM (active) |  | 
3 | CCCCCCC[N+](CC)(CC)CCCCc1ccc(Cl)cc1 | inactive | inactive | inactive |  | 
4 | Cc1[nH]cnc1C[C@H]1CCc2c(C)c3ccccc3n2C1=O | 1.95 µM (active) | 0.49 µM (active) | 1.74 µM (active) | 5.36 µM (active) | 
5 | CCC(CN)=C(c1ccccc1)c1ccccc1 | 4.36 µM (active) | 15.5 µM (active) |  |  | 
6 | CCOC(=O)O[C@]1(C(=O)OCCl)CC[C@H]2[C@@H]3CCC4=CC(=O)C=C[C@]4(C)[C@H]3[C@@H](O)C[C@@]21C | inactive | inactive | inactive |  | 
7 | Nc1c(Cl)cc(Cl)cc1Cl | inactive | inactive | 15.7 µM (active) | inactive | 
8 | Nc1cc(C(F)(F)F)ccc1S | 2.19 µM (active) | 2.19 µM (active) | 12.3 µM (active) | inactive | 
9 | COC(=O)C1=C(C)NC(C)=C(C(=O)OCCc2ccc(N3CCN(C(c4ccccc4)c4ccccc4)CC3)cc2)C1c1cccc([N+](=O)[O-])c1 (stereo not drawn) | 7.76 µM (active) | 0.436 µM (active) | 14.4 µM (active) | inactive | 
10 | CC[C@H](c1ccc(O)cc1)[C@@H](CC)c1ccc(O)cc1 | 79.6 µM (active) and inactive | 39.9 µM (active) and 30.9 µM (active) | inactive |  | 
11 | CC(=O)S[C@@H]1CC2=CC(=O)CC[C@]2(C)[C@H]2CC[C@@]3(C)[C@@H](CC[C@@]34CCC(=O)O4)[C@H]12 | 6.33 µM (active) |  |  |  | 
12 | C[C@@H]1C[C@H]2[C@@H]3CCC4=CC(=O)C=C[C@]4(C)[C@@]3(Cl)[C@@H](O)C[C@]2(C)[C@@]1(OC(=O)c1ccco1)C(=O)CCl | 9.77 µM (active) | 8.71 µM (active) | inactive | inactive | 
13 | CCCCC(CC)CN=C(N)NC(N)=NCCCCCCN=C(N)NC(N)=NCC(CC)CCCC (stereo not drawn) | 17.4 µM (active) | 17.4 µM (active) | 32.3 µM (active) | inactive | 
14 | ON=C1CCCC1 | 32.8 µM (active) | 41.3 µM (active) | 36.8 µM (active) | inactive | 
15 | CC(C)(C)CC(C)(C)c1ccc(O)c(Cc2ccc(Cl)cc2Cl)c1 | 1.74 µM (active) | 5.49 µM (active) | 15.5 µM (active) | inactive | 
16 | Cc1ccc(O)c(C(C)(C)C)c1 | 35.5 µM (active) and 35.6 µM (active) |  |  |  | 
17 | O=C1Cc2cc(CCN3CCN(c4nsc5ccccc45)CC3)c(Cl)cc2N1 | 21.9 µM (active) | 27.5 µM (active) |  |  | 
18 | Oc1ccc(Cl)cc1Sc1cc(Cl)ccc1O | 1.26 µM (active) and 1.55 µM (active) | 10 µM (active) and 7.76 µM (active) | 35.5 µM (active) and 27.5 µM (active) | inactive | 
19 | O=c1c(-c2ccccc2)c1-c1ccccc1 | 7.76 µM (active) | 17.4 µM (active) | 1.15 µM (active) | inactive | 

Row | SMILES | Potency [1] | Potency [2] | Potency [3] | Potency [4] | Potency [5]
20 | O=C(Nc1cccc([N+](=O)[O-])c1)c1cc2ccccc2cc1O | 79.6 µM (active) | 17.8 µM (active) | 3.56 µM (active) | inactive | 
21 | O=C(NOCC1CC1)c1ccc(F)c(F)c1Nc1ccc(I)cc1Cl | 0.246 µM (active) | 0.55 µM (active) | 15.5 µM (active) | inactive | 
22 | CCCCCCCCOc1ccccc1C(=O)Nc1ccc(C(=O)OCC[N+](C)(CC)CC)cc1 | 3.89 µM (active) | 4.36 µM (active) | inactive |  | 
23 | Cc1cc(O)c2ccccc2c1O | 11 µM (active) | 12.3 µM (active) | 1.23 µM (active) | 3.38 µM (active) | 
24 | CC1=C(C(=O)OC(C)C)C(c2cccc([N+](=O)[O-])c2)C(C(=O)OC2CN(C(c3ccccc3)c3ccccc3)C2)=C(N)N1 (stereo not drawn) | 1.74 µM (active) | 1.38 µM (active) |  |  | 
25 | CC(C)(C)C(=O)OCOC(=O)[C@@H]1N2C(=O)[C@@H](NC(=O)[C@H](N)c3ccccc3)[C@H]2SC1(C)C | inactive | 24.5 µM (active) | inactive |  | 
26 | CN(C/C=C/C#CC(C)(C)C)Cc1cccc2ccccc12 | 17.4 µM (active) | 15.5 µM (active) | 17.4 µM (active) |  | 
27 | CC(C)n1nc(-c2cc3cc(O)ccc3[nH]2)c2c(N)ncnc21 | 0.49 µM (active) | 2.45 µM (active) | 3.63 µM (active) | inactive | 
28 | Cc1ccc(-n2nc(C(C)(C)C)cc2NC(=O)Nc2ccc(OCCN3CCOCC3)c3ccccc23)cc1 | 3.89 µM (active) | 6.92 µM (active) |  |  | 
29 | O=C(N/N=C/c1ccccc1O)c1ccncc1 | 4.9 µM (active) | 2.19 µM (active) | 0.575 µM (active) | inactive | 
30 | CCCCCCCCOC(=O)c1ccc(O)cc1 | 22.4 µM (active) and 10 µM (active) | 31.6 µM (active) and 35.6 µM (active) | 19.9 µM (active) and 12.6 µM (active) | inactive | 
31 | CC[C@@]1(O)C(=O)OCc2c1cc1n(c2=O)Cc2cc3c(CN(C)C)c(O)ccc3nc2-1 | inactive | inactive | inactive | inactive | 
32 | Fc1ccc([C@@H]2CCNC[C@H]2COc2ccc3c(c2)OCO3)cc1 | inactive | inactive | 12.9 µM (active) |  | 
33 | Oc1ccc2c(c1)-c1ccccc1C2 | 39.9 µM (active) | 39.9 µM (active) | 5.03 µM (active) | inactive | 
34 | Clc1ccccc1C(c1ccccc1)(c1ccccc1)n1ccnc1 | 3.99 µM (active) and 2.45 µM (active) | 1.12 µM (active) and 1.1 µM (active) |  |  | 
35 | O=c1[nH]sc2cc(Cl)ccc12 | inactive | 13.8 µM (active) | 24.5 µM (active) | inactive | 
36 | O=Cc1cc(O)ccc1Br | 36.1 µM (active) | 45.4 µM (active) | 36.1 µM (active) | inactive | inactive
37 | CN1CCC(Nc2ncc3ncnc(Nc4ccc(F)c(Cl)c4)c3n2)CC1 | inactive | inactive | inactive | inactive | inactive
38 | N/C(=N\N=C\c1ccc(Cl)cc1)N/N=C/c1ccc(Cl)cc1 | 2.19 µM (active) | 13.8 µM (active) | 3.63 µM (active) | 2.39 µM (active) | 

Row | SMILES | Potency [1] | Potency [2] | Potency [3] | Potency [4] | Potency [5]
39 | O=S1(=O)CC(Cl)(Cl)C(Cl)(Cl)C1 | 35.6 µM (active) | 22.4 µM (active) | 22.4 µM (active) | inactive | 25.2 µM (active)
40 | O=C1c2ccccc2Cc2ccccc21 | 9.01 µM (active) | 16 µM (active) | 0.452 µM (active) | inactive | 22.6 µM (active)
41 | Nc1ccc2c3c(cccc13)-c1ccccc1-2 | 18 µM (active) | 32.1 µM (active) | 0.128 µM (active) | inactive | 18 µM (active)
42 | COc1ccc(-c2ccc3cc(C(=O)O)ccc3c2)cc1C12CC3CC(CC(C3)C1)C2 | inactive | inactive | inactive | inactive | inactive
43 | Cc1cccc(N(C)C(=S)Oc2ccc3c(c2)C2CCC3C2)c1 (stereo not drawn) | 1.74 µM (active) | 15.5 µM (active) | 9.11 µM (active) | inactive | 
44 | CN(C)[C@@H]1C(=O)C(C(N)=O)=C(O)[C@@]2(O)C(=O)C3=C(O)c4c(O)cccc4C[C@H]3C[C@@H]12 | inactive | inactive | inactive | inactive | inactive
45 | CNc1ccc(O)cc1 | 15.9 µM (active) | 22.4 µM (active) | 63.2 µM (active) | inactive | 25.1 µM (active)
46 | Clc1ccc2nsnc2c1NC1=NCCN1 | inactive | inactive | inactive | inactive | inactive
47 | CCCC1O[C@@H]2C[C@H]3[C@@H]4CCC5=CC(=O)C=C[C@]5(C)[C@H]4[C@@H](O)C[C@]3(C)[C@]2(C(=O)CO)O1 (stereo partly drawn) | 39.9 µM (active) and inactive | 39.9 µM (active) and 35.6 µM (active) | inactive | inactive | 
48 | CN(C)C(=O)C1(N2CCCCC2)CCN(CC[C@@]2(c3ccc(Cl)c(Cl)c3)CN(C(=O)c3ccccc3)CCO2)CC1 | 1.67 µM (active) | 37.3 µM (active) | inactive | 11.5 µM (active) | 0.744 µM (active)
49 | Oc1ccc2cc(SSc3ccc4cc(O)ccc4c3)ccc2c1 | 35.6 µM (active) | 71.1 µM (active) and 39.9 µM (active) | 63.4 µM (active) and 63.3 µM (active) | inactive | 14.2 µM (active) and 31.7 µM (active)
50 | O=C(Nc1ccc(Oc2ccc(Cl)cc2)c(Cl)c1)c1cc(I)cc(I)c1O | inactive | 38.9 µM (active) | inactive | inactive | inactive
51 | NC(=O)N1C(=O)C(C(=O)c2cc(Cl)cs2)c2cc(F)c(Cl)cc21 (stereo not drawn) | 79.6 µM (active) | 6.33 µM (active) | 17.8 µM (active) | inactive | 5.03 µM (active)
52 | Oc1cc2ccccc2c2ccccc12 | 1.12 µM (active) | 5.03 µM (active) | 0.0502 µM (active) | inactive | 6.33 µM (active)
53 | CC[C@H]1O[C@]2(CC[C@@H]1C)C[C@@H]1C[C@@H](C/C=C(\C)C[C@@H](C)/C=C/C=C3\CO[C@@H]4[C@H](O)C(C)=C[C@@H](C(=O)O1)[C@]34O)O2 | 19.8 µM (active) | 12.5 µM (active) | inactive | inactive | 5.59 µM (active)
54 | COC(=O)c1cc(Cl)ccc1OC | inactive | inactive | 2.88 µM (active) | inactive | inactive
55 | CCC(C)Nc1ccc(NC(C)CC)cc1 (stereo not drawn) | 1.82 µM (active) | 5.12 µM (active) | 40.7 µM (active) | 7.91 µM (active) | 8.12 µM (active)
56 | CCCCC(CC)COP(=O)(O)OCC(CC)CCCC (stereo not drawn) | 31.8 µM (active) and 31.7 µM (active) | 22.5 µM (active) and 17.8 µM (active) | inactive | inactive | inactive

Source: PubChem BioAssay (Tox21)
